Screens from PubChem.
C diff HTS: C. difficile growth inhibitors, primary screen, HTS; AID 1259249, 2017; Clostridium difficile clinical isolate growth, OD600, 24 h; stronger effect = lower value; growth activity, negative = inhibition, % at 16 µg/mL (by protocol); 86,000 tested, 0.25% active;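 active = mean growth activity at or below -80% and every replicate also at or below -80%; inconclusive = mean at or below -80% but some replicate above -80%; inactive = mean growth activity above -80%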;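 also: 0% = DMSO wells and -100% = levofloxacin 16 µg/mL wells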
T cruzi growth-1: T. cruzi intracellular proliferation inhibitors, primary screen, cell-based, beta-gal Tulahuen parasites, NIH3T3 host, luminescence; T. cruzi beta-gal in NIH3T3, GalScreen luminescence, 90 h; inhibition, % at 8.34 µM; 77,000 tested, 5.9% active; AID 624255, 2012;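 active = mean inhibition above about 93%, with at least 55% of replicates each passing it, limit read from the data, passing the limit was not always enough; inconclusive = only one of those two conditions holds; inactive = neither condition holds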
Pf Dd2 inh: P. falciparum Dd2 growth inhibitors, primary screen, SYBR Green fluorescence, single dose replicates | 72 h; stronger effect = lower value | activity change, % at 10 µM | 94,000 tested, 2.3% active; in the data active = activity change below about -80%; inconclusive = no clear call, values can overlap the other calls
T cruzi growth-2: T. cruzi intracellular proliferation inhibitors, confirmation, cell-based, NIH3T3 host, beta-gal parasite, luminescence, cherry-pick; shares compounds with T cruzi growth-1; T. cruzi beta-gal in NIH3T3, GalScreen luminescence, 90 h; inhibition, % at 8.35 µM; 5,600 tested, 72% active; AID 651739, 2012;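 active = mean replicate inhibition above about 95% and at least 55% of replicates individually reaching it, limit read from the data; inconclusive = only one of the two criteria is met; inactive = neither criterion is met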
T cruzi growth-3: inhibitors of intracellular T. cruzi replication, confirmation, NIH3T3 host cells, beta-gal parasites, cherry-pick, set 2; 5,600 tested, 21% active; inhibition, % at 2.09 µM; shares compounds with T cruzi growth-1; T. cruzi beta-gal in NIH3T3, GalScreen luminescence, 90 h;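 active = mean inhibition above about 95%, with at least 55% of replicates also reaching it, limit read from the data; inconclusive = meets just one of the two conditions; inactive = meets neither condition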;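 also: plate controls were neutral control median for no effect and positive control median for full effect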
3T3 cytotox: cytotoxicity in mouse NIH/3T3 fibroblasts, confirmation, cytotoxicity control for T. cruzi proliferation inhibitor project, cell-based, cherry-pick, single point; 5,600 tested, 14% active; shares compounds with T cruzi growth-1; NIH/3T3 viability, CellTiter-Glo ATP luminescence, 90 h; cytotoxicity (signal decrease), % at 8.35 µM; AID 651742, 2012;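 active = mean signal decrease across replicates above about 35% based on untreated-well scatter, with enough replicates individually passing, limit read from the data; inconclusive = no rule stated though some were filed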;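 also: 0% = median of neutral control wells and 100% = median of positive control wells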
NIH3T3 tox 2: NIH/3T3 fibroblast cytotoxicity, confirmation, cytotoxicity control, cell-based, cherry-pick, single point, set 2 | shares compounds with T cruzi growth-1 | NIH/3T3 viability, CellTiter-Glo ATP luminescence, 90 h | inhibition, % at 24.9 µM | 5,600 tested, 56% active;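 active = mean loss of cell viability signal at or above a set limit, and enough replicates individually reaching it; inconclusive = meets only the mean limit or only the replicate share; inactive = meets neither condition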;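 also: 0% = median of neutral control wells and 100% = median of positive control wells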
An asterisk follows results filed as active. Rows were chosen to be rich in hits. Some 6.7% of all compounds tested hit in one or more screens of this group.

For C[C@H](CO)N1C[C@H](C)[C@@H](CN(C)C(=O)Nc2cccc3ccccc23)OCCCC[C@H](C)Oc2ccc(NC(=O)CCC(F)(F)F)cc2C1=O the results were C diff HTS 3, T cruzi growth-1 68 and Pf Dd2 inh -37.
CC(C)(O)C#Cc1ccc([C@H]2[C@@H](CO)N3CCCCN(C(=O)c4ccc(F)cc4)C[C@@H]23)cc1 was read as C diff HTS -4, T cruzi growth-1 26 and Pf Dd2 inh -14.
Screening O=C(c1ccc(F)cc1)N1CCCCN2[C@H](CO)[C@@H](c3ccc(C#CC4(O)CCCC4)cc3)[C@H]2C1 returned C diff HTS -5, T cruzi growth-1 100*, Pf Dd2 inh 0, T cruzi growth-2 35, T cruzi growth-3 16, 3T3 cytotox 3 and NIH3T3 tox 2 -6.
For CCC(=O)N(C)C[C@@H]1Oc2cc(-c3ccccc3)ccc2S(=O)(=O)N([C@@H](C)CO)C[C@@H]1C the results were C diff HTS -2, T cruzi growth-1 57 and Pf Dd2 inh -68.
COc1ccc2c3c([nH]c2c1)[C@@H](CO)N(S(C)(=O)=O)CC31CCN(CC2CCCCC2)CC1 was read as C diff HTS -2 and Pf Dd2 inh -28.
For CCCN(C)C[C@H]1OCCCC[C@@H](C)Oc2ccc(NC(=O)Cc3ccccc3)cc2C(=O)N([C@H](C)CO)C[C@H]1C the results were C diff HTS -2, T cruzi growth-1 92 and Pf Dd2 inh -44.
`CCCC#Cc1ccc([C@@H]2[C@H](CO)N3CCCCN(C(=O)c4ccc5c(c4)OCO5)C[C@@H]23)cc1` gave C diff HTS -9, T cruzi growth-1 inconclusive, Pf Dd2 inh -24, T cruzi growth-2 106*, T cruzi growth-3 38, 3T3 cytotox 30 and NIH3T3 tox 2 103*.
For CN1C(=O)c2cc(NC(=O)C3CCC3)ccc2OC[C@@H]2O[C@H](CC(=O)NCc3ccccc3F)CC[C@H]21 the results were C diff HTS -5 and Pf Dd2 inh -37.
`C[C@@H]1CN([C@@H](C)CO)C(=O)c2cc(NC(=O)CCCN(C)C)ccc2O[C@@H](C)CCCCO[C@@H]1CN(C)S(=O)(=O)c1ccc(F)cc1` gave C diff HTS -6, T cruzi growth-1 -28 and Pf Dd2 inh -42.
For O=C(CCN1CCCCC1)N[C@@H]1CC[C@H](CCNS(=O)(=O)c2ccc(F)cc2)O[C@@H]1CO the results were C diff HTS -2, T cruzi growth-1 -14 and Pf Dd2 inh 29.
`Cc1ccc(-c2ccc3c(c2)O[C@H](CN(C)C(=O)Nc2ccc(F)cc2)[C@@H](C)CN([C@@H](C)CO)S3(=O)=O)cc1` gave C diff HTS 6, T cruzi growth-1 114*, Pf Dd2 inh -13, T cruzi growth-2 103*, T cruzi growth-3 92, 3T3 cytotox 40* and NIH3T3 tox 2 96*.
Screening C[C@@H]1CN([C@H](C)CO)S(=O)(=O)c2ccc(C#CC3CC3)cc2O[C@@H]1CN(C)Cc1cccc(F)c1 returned C diff HTS 7 and Pf Dd2 inh -49.
`CNC(=O)C[C@H]1CC[C@H]2[C@H](COc3ccc(NC(=O)NCc4ccccc4)cc3C(=O)N2C)O1` gave C diff HTS -1, T cruzi growth-1 -22 and Pf Dd2 inh 7.
`C[C@H](CO)N1C[C@H](C)[C@@H](CN(C)Cc2ccc(-c3ccccc3)cc2)Oc2ccc(NC(=O)Nc3ccc4c(c3)OCO4)cc2C1=O` gave C diff HTS 17, T cruzi growth-1 47 and Pf Dd2 inh -24.
`COc1ccc(-c2ccc3n(c2=O)C[C@H]2[C@H](CO)[C@@H](C(=O)N(C)C)N(CC4CC4)[C@@H]32)cc1` gave C diff HTS 1, T cruzi growth-1 103*, Pf Dd2 inh -2, T cruzi growth-2 -33, T cruzi growth-3 13, 3T3 cytotox 1 and NIH3T3 tox 2 7.
CC(C)C#Cc1ccc([C@@H]2[C@H]3CN(S(=O)(=O)Cc4ccccc4)CCCCN3[C@H]2CO)cc1 was read as C diff HTS 0, T cruzi growth-1 101*, Pf Dd2 inh -24, T cruzi growth-2 98*, T cruzi growth-3 89, 3T3 cytotox 18 and NIH3T3 tox 2 106*.
`COc1ccc2c3c([nH]c2c1)[C@H](CO)N(Cc1ccccc1)CC31CCN(S(C)(=O)=O)CC1` gave C diff HTS 3 and Pf Dd2 inh -61.
`COC(=O)C[C@H]1CC[C@@H]2[C@@H](COc3ccc(NC(=O)Nc4cccc(Cl)c4)cc3C(=O)N2C)O1` gave C diff HTS -8, T cruzi growth-1 26 and Pf Dd2 inh 2.
For Cc1ccc(S(=O)(=O)N(C)C[C@H]2OCCCC[C@@H](C)Oc3ccc(NS(=O)(=O)c4cccs4)cc3C(=O)N([C@@H](C)CO)C[C@@H]2C)cc1 the results were T cruzi growth-1 inconclusive, Pf Dd2 inh -14, T cruzi growth-2 107*, T cruzi growth-3 53, 3T3 cytotox -3 and NIH3T3 tox 2 15.
For COc1ccc(C#Cc2ccc([C@@H]3[C@H](CO)N4CCCCN(C(=O)c5ccncc5)C[C@@H]34)cc2)cc1 the results were C diff HTS 0, T cruzi growth-1 105*, Pf Dd2 inh -32, T cruzi growth-2 88, T cruzi growth-3 74, 3T3 cytotox 21 and NIH3T3 tox 2 104*.
`O=C(C[C@@H]1CC[C@H]2[C@@H](COC[C@H](O)CN2C(=O)Nc2ccc(Cl)cc2)O1)NCCc1ccncc1` gave C diff HTS 9, T cruzi growth-1 128*, Pf Dd2 inh 8, T cruzi growth-2 87, T cruzi growth-3 61, 3T3 cytotox 9 and NIH3T3 tox 2 11.
For CO[C@@H]1CN(C)C(=O)c2ccc(NC(=O)C3CCCC3)cc2OC[C@@H](C)N(S(=O)(=O)c2ccc(Cl)cc2)C[C@H]1C the results were C diff HTS 13, T cruzi growth-1 50 and Pf Dd2 inh -76.
Screening C[C@@H]1CN([C@@H](C)CO)C(=O)c2cc(NC(=O)NC3CCCCC3)ccc2O[C@H]1CN(C)Cc1ccc(-c2ccccc2)cc1 returned C diff HTS 42, T cruzi growth-1 108*, Pf Dd2 inh 13, T cruzi growth-2 102*, T cruzi growth-3 -18, 3T3 cytotox 38* and NIH3T3 tox 2 43*.
C[C@H](CO)N1C[C@H](C)[C@H](CN(C)C)Oc2c(NS(=O)(=O)c3cccs3)cccc2C1=O was read as C diff HTS 1 and Pf Dd2 inh 16.
